# About 83,000 compounds went through this panel and 20% of them were active in at least one assay; those are over-represented in the sample as a whole.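 Step 1: grow cells in 96-well plates. Step 2: add test compound at a single concentration. Step 3: incubate 48 h. Step 4: record percent growth.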 A number with no mark means an inactive call. Active and inactive are the calls of the source. Rule for the calls: active = growth percent below 10; inactive = the rest.
# Columns and labels:
# Experiment in all cases: NCI-60 one-dose screen, 48 h (100 = growth as untreated, 0 = no growth, -100 = all killed)
# SK-MEL-2 melanoma = settings: 10 µM
# EKVX NSCLC = settings: 10 µM
# SN12C renal = settings: 10 µM
# UO-31 renal = settings: 10 µM
# TK-10 renal = settings: 10 µM unless noted
# ACHN renal = settings: 10 µM
# CAKI-1 renal = settings: 10 µM
# A498 renal = settings: 10 µM
# CCRF-CEM leukemia = settings: 10 µM
# MOLT-4 leukemia = settings: 10 µM
# SR leukemia = settings: 10 µM
# RPMI-8226 leukemia = settings: 10 µM
# OVCAR-8 ovarian = settings: 10 µM
# OVCAR-5 ovarian = settings: 10 µM
# OVCAR-4 ovarian = settings: 10 µM
# SK-OV-3 ovarian = settings: 10 µM
# IGROV1 ovarian = settings: 10 µM
# OVCAR-3 ovarian = settings: 10 µM
# HS 578T breast = settings: 10 µM
# NCI/ADR-RES ovarian = settings: 10 µM
SMILES,growth (SK-MEL-2 melanoma),growth (EKVX NSCLC),growth (SN12C renal),growth (UO-31 renal),growth (TK-10 renal),growth (ACHN renal),growth (CAKI-1 renal),growth (A498 renal),growth (CCRF-CEM leukemia),growth (MOLT-4 leukemia),growth (SR leukemia),growth (RPMI-8226 leukemia),growth (OVCAR-8 ovarian),growth (OVCAR-5 ovarian),growth (OVCAR-4 ovarian),growth (SK-OV-3 ovarian),growth (IGROV1 ovarian),growth (OVCAR-3 ovarian),growth (HS 578T breast),growth (NCI/ADR-RES ovarian)
CC(=O)c1c[nH]c2ccccc12,161%,99.2%,99.2%,74.7%,108%,107%,80.1%,103%,102%,104%,91.4%,110%,98.6%,111%,99.8%,108%,101%,120%,104%,107%
Nc1ccc(C(=O)c2ccc(N)c(Br)c2)cc1Br,8.1% (active),50.9%,29.2%,58.8%,22.5%,33.4%,42.9%,28.6%,13.4%,35.5%,26.1%,30.5%,26.4%,40%,49.1%,8.33% (active),32.8%,,-14.8% (active),0.17% (active)
COc1nc(N)nc2c1ncn2C1OC(CO)CC1O (stereo not drawn),106%,102%,103%,82.4%,105%,97.4%,104%,114%,58.8%,97.7%,115%,92%,101%,100%,,98.5%,112%,118%,,107%
CC(=O)OCC1CCCO1 (stereo not drawn),106%,96%,103%,92.2%,94.9%,106%,101%,101%,107%,97.6%,102%,119%,110%,110%,102%,92%,113%,114%,,105%
O=C(Nc1cc(-c2ccccc2)[nH]n1)c1ccc(Cl)cc1,78%,101%,84.1%,59.1%,66.6%,60.8%,76.3%,78.6%,62%,85.2%,47.7%,36.6%,84.3%,80.7%,71%,62.7%,3.1% (active),80.5%,,85%
Cc1cccc(CO)c1,110%,113%,106%,92.9%,108%,111%,100%,108%,110%,106%,109%,114%,101%,,103%,107%,115%,98.9%,101%,106%
CC(C)(O)C#CC#CC(C)(C)O,103%,99.5%,109%,99.1%,95.6%,98.8%,97.5%,93.6%,98.6%,90.7%,97.9%,92.1%,99.2%,97.8%,104%,,102%,,100%,96.9%
O=C(O)C(c1ccccc1)C(O)c1ccccc1 (stereo not drawn),99.6%,108%,98.2%,94.4%,108%,96.6%,100%,69.8%,99.8%,87.5%,94.6%,101%,99.4%,103%,120%,99.9%,101%,116%,,107%
C/C(=C\c1ccc([N+](=O)[O-])cc1)C(=O)O,110%,94.7%,99%,95.3%,105%,98%,95.6%,81.7%,87.6%,102%,96.3%,95.8%,99.2%,104%,99.2%,104%,110%,110%,101%,109%
CCOc1ccc(I)cc1,130%,105%,97.1%,89%,112%,110%,113%,101%,121%,115%,114%,131%,96.7%,,109%,110%,117%,116%,111%,101%
CCn1c(=O)n(C)c2c(=O)n(C)c(=O)n(C)c21,104%,103%,105%,87.4%,102%,105%,98.3%,91.7%,98.2%,101%,101%,106%,101%,108%,,106%,122%,,110%,105%
CCCCC(O)c1ccccc1 (stereo not drawn),109%,110%,109%,94.2%,106%,110%,99.7%,95.8%,107%,101%,98%,108%,93.8%,115%,,95.4%,110%,109%,116%,99.3%
Nc1nc(OCc2ccccc2)c2[nH]cnc2n1,107%,95%,105%,96.9%,82.1%,73.5%,74%,86.1%,143%,73%,84.9%,115%,,77.8%,65.9%,109%,93.4%,109%,93.6%,108%
FC(F)(F)c1ccc2c(c1)N(CCCN1CCN(C3CC3)CC1)c1ccccc1S2,90.4%,86.8%,47.7%,17.6%,80%,78.1%,17.3%,9.76% (active),26.5%,34%,7.62% (active),51.9%,,89.7%,73.6%,83.9%,50.2%,24.9%,75.3%,61.2%
OCc1ccc(-c2ccc(-c3ccc(CO)s3)o2)s1,79.7%,99.9%,55.7%,41.4%,-20.9% (active),63.7%,-54.3% (active),-89.1% (active),41.5%,33.1%,60.8%,-22.5% (active),,103%,-22.4% (active),78.2%,-73% (active),-30.8% (active),,65.1%
CC(=O)Oc1ccc(Br)cc1C(=O)O,99.8%,104%,102%,81.8%,102%,99.3%,95.8%,131%,88.7%,101%,99.1%,99.5%,,,104%,98.2%,98.4%,111%,,
O=c1[nH][nH]c(=O)c2cc([N+](=O)[O-])ccc12,103%,106%,108%,85.7%,104%,107%,96.8%,117%,100%,100%,94.9%,106%,,110%,99.2%,101%,103%,127%,100%,105%

# — PubChem BioAssay (NCI)
